POLK inh: qHTS for Inhibitors of Polymerase Kappa; purified Pol kappa, fluorescent DNA synthesis assay, 10 min; Potency, µM (top dose mostly 107 µM), for inactives: at the highest dose activity, negative = inhibition, hits mostly inhibitors; 400,000 compounds, 0.53% hits; further: on the % scale 0 is the no-effect control and ±100 the full control effect
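Pol kappa 10 nM + cpd, 15 min RT; start w/ substrate 50 nM final; fluorescence kinetic read, 0 and 10 min. Neg ctrl: buffer, no enzyme.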
L3MBTL1 block: qHTS Assay for the Inhibitors of L3MBTL1 | AlphaScreen L3MBTL1–H3K9me1 peptide binding | Potency, µM (highest dose often 57.1 µM), inactives show at the top dose activity, negative = inhibition, most hits filed as inhibitors | 230,000 compounds, 0.66% hits | AID 485360, 2010; further: on the % scale 0 is the no-effect control and ±100 the full control effect; nearly all actives have a fitted effect of over 60% in size
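AlphaScreen assay: L3MBTL1 (50 nM final) was preincubated 30 min at room temperature with biotinylated H3(1-15)K9me1 peptide (75 nM final), then 30 min with library compounds; streptavidin donor and nickel chelate acceptor beads (10 ug/mL final) added, 30 min dark.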
Pol beta inh: qHTS Assay for Inhibitors of DNA Polymerase Beta; P06746; Pol beta primer extension/strand displacement, fluorescence kinetic; Potency, µM (doses to about 114 µM), inactives show at the top dose activity change, negative = inhibition, actives largely listed as inhibitors; 340,000 compounds, 1.3% hits; further: on the % scale 0 is the no-effect control and ±100 the full control effect
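Pol beta (10 nM) and compounds were preincubated 15 min at room temperature, then 50 nM substrate (final) started primer extension/strand displacement. Reads were taken at 0 and 10 min; concentration-response data were fitted to a four-parameter Hill equation.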
Pol iota inh: qHTS for Inhibitors of Polymerase Iota; 390,000 compounds, 1% hits; Potency, µM (doses to about 115 µM), without a hit: top-dose activity, negative = inhibition, actives largely listed as inhibitors; AID 588590, 2011; DNA polymerase iota (Homo sapiens), Q9UNA4; Pol iota fluorescent replication assay, 10 min
Target sequence (Q9UNA4 whole entry, looked up): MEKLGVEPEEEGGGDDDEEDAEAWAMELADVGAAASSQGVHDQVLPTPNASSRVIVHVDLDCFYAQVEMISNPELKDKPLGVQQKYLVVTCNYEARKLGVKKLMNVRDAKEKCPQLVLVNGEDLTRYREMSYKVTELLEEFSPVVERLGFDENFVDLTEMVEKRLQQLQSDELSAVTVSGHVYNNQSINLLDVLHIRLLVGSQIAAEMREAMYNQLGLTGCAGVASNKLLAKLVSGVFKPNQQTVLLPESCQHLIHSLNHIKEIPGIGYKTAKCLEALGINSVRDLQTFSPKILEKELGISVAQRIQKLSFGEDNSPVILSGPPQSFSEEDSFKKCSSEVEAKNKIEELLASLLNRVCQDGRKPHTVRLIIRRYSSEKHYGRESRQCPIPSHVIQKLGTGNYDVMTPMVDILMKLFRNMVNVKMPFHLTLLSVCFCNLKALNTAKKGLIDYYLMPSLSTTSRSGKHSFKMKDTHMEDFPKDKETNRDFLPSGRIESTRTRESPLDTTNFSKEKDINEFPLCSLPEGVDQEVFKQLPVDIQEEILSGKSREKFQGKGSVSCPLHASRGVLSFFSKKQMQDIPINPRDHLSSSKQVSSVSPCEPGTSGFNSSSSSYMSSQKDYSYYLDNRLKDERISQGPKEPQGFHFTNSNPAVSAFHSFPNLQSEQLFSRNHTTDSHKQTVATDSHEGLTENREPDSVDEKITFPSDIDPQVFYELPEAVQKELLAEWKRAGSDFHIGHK
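Pol iota at 10 nM preincubated 15 min with compounds at room temperature; reaction started with fluorescent substrate, 50 nM final. Fluorescence read kinetically at 0 and 10 min; buffer-only wells as negative control.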
Pol eta inh: qHTS for Inhibitors of Polymerase Eta | AID 588591, 2011 | 390,000 compounds, 1.2% hits | DNA polymerase eta (Homo sapiens), Q9Y253 | recombinant Pol eta, fluorescent DNA replication assay | Potency, µM (titrated, usually from 114 µM), without a hit: at the highest dose activity change, negative = inhibition, usual class: inhibitors; further: on the % scale 0 is the no-effect control and ±100 the full control effect
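Pol eta (10 nM) was preincubated with compounds for 15 min at room temperature, after which fluorescent replication substrate (50 nM final) was added to start the reaction. Fluorescence was read kinetically at 0 and 10 min.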
Numbers without * were called inactive; ? = inconclusive; . = not tested or not shown; [ ] = another dose, or the depositor's remark. Hits are enriched below; roughly 2.4% of the tested compounds scored in any of these assays. The call rests on the fitted dose curve; in most records, active means well fitted curve in the direction sought with a large enough effect; inconclusive means small, poorly fitted or top-dose-only effect, or another doubt; inactive means no such curve, though single readings can be large; an effect the other way counts as inactive or inconclusive. Potency means the concentration at half of the fitted maximal effect.

SMILES	POLK inh	L3MBTL1 block	Pol beta inh	Pol iota inh	Pol eta inh
COc1ccc(C(=O)N2CCC[C@@]3(CCN(Cc4ccncc4)C3)C2)cc1	-6%[60.1 µM]	.	.	.	.
NC(=O)c1ccc(N=C2C(=O)Nc3ccc([N+](=O)[O-])cc32)cc1	-9%	?	?	?	20µM*
CCCCc1nc2sc3c(SCCN(C)C)ncnc3c2c2c1CCC2	-11%	-8%	?	60%	-12%
O=C(CNC(=O)c1ccco1)NC1CCCCCC1	1%	1%	.	-20%	-1%
O=C(Cc1ccccc1)Nc1ccc(NC(=O)c2ccccc2)nc1	-5%	.	63µM*	76%	6%
NS(=O)(=O)c1ccc(NC(=O)CSc2ncnc3ccccc23)cc1	-3%	-4%	32µM*	-24%	-14%
O=C(CCCn1c(=S)[nH]c2cc3c(cc2c1=O)OCO3)NCc1cccc(Cl)c1	?	.	1%	45µM*	-17%
O=C(Nc1ccc(-n2nncc2-c2ccccc2)cc1)c1ccccc1	-2%	.	.	8%	.
CC(=O)NC1=NN(C(C)=O)C(C)(c2ccc3ccccc3c2)S1 (configuration not stated)	-5%	2%	1%	11%	-19%
O=c1c2cc3c(cc2n(Cc2ccc(Cl)cc2)c(=O)n1Cc1nc(-c2ccccc2)no1)OCO3	?	.	-1%	89µM*	-9%
O=c1cc(-c2c(O)c3ccccc3n(Cc3ccccc3)c2=O)[nH][nH]1	79µM*	?	8.9µM*	?	?
Cc1cccc(NC(=O)c2cc(-c3ccco3)nc3ccccc23)n1	-4%	-6%	20%	-6%	-17%
CC(C)NC(=O)NC(=O)COC(=O)c1c2c(nc3ccccc13)CCC2	-15%	.	?	-28%	?
CS(=O)(=O)Nc1ccc(-c2nc3ccccc3s2)cc1	5%	.	-6%	20%	.
O=C(COC(=O)c1cc(-c2ccco2)nc2ccccc12)NCc1ccc2c(c1)OCO2	-5%	?	28µM*	-13%	?
CCc1nn(CC(=O)N(C)Cc2ccccc2)c(=O)c2cc3sccc3n12	-16%	.	4%	8%	-22%
CC1=CC(=O)CC2C1(C)CCC(C)C2(C)CCC(C)CC(=O)O (configuration not stated)	-28%	.	45µM*	89µM*	79µM*
CCCOC(=O)N1CCN(/[N+]([O-])=N/Oc2ccc([N+](=O)[O-])cc2[N+](=O)[O-])CC1	-8%	.	.	?	.
COC(=O)COc1ccc2c(c1)O/C(=C\c1ccco1)C2=O	-26%	.	32µM*	?	?
COc1cc2c(c(OC)c1OC)-c1c(cc3c(c1OC)OCO3)CC(C)C(C)(O)C2OC(=O)c1ccccc1 (configuration not stated)	10%[60.1 µM]	.	.	.	.
CCc1cccc(NC(=O)c2ccc(Cn3c(=O)[nH]c4ccsc4c3=O)cc2)c1	1%	32%	45µM*	-7%	?
Fc1ccc(-c2nnc(Cc3nnc(-c4ccc(F)cc4)o3)o2)cc1	-16%	-2%	40µM*	-5%[58.9 µM]	3%
Cc1ccc(-n2c(CCC(=O)O)ccc2-c2cccs2)cc1Cl	2%	.	2.5µM*	?	1%
COc1ccc(NC(=O)c2cc3c(COC(C)=O)cnc(C)c3oc2=Nc2cccc(C(=O)O)c2)c(OC)c1	-6%	.	-26%	-23%	3.2µM*
Cc1cc(C(=O)COc2ccccc2C(N)=O)c(C)n1C	-6%	25%	4%	182%	-11%
SMILES	POLK inh	L3MBTL1 block	Pol beta inh	Pol iota inh	Pol eta inh
O=C(NCc1ccccn1)C1CCN(S(=O)(=O)c2cnc[nH]2)CC1	?	.	3%	?	18µM*
O=C(N/N=C/C=C\c1ccco1)c1cccs1	?	6.3µM*	22µM*	25µM*	?
CCCC(=O)Nc1ccc(C(=O)NNC(=O)COc2ccc(Br)c(C)c2)cc1	-2%	.	50µM*	-25%	?
CSc1ccc(C(c2c(C(=O)O)[nH]c3ccccc23)c2c(C(=O)O)[nH]c3ccccc23)cc1	?	0%[2.29 µM]	-27%	?	79µM*
O=C1C=C(N2CCN(c3ccccn3)CC2)C(=O)c2c(O)ccc(O)c21	-12%	.	.	-4%	10%
O=C(N/N=C/C(Br)=C\c1ccccc1)c1ccc2nc[nH]c2c1	-16%	-12%	13µM*	?	?
COc1ccc2c(c1)C(O)C(CO)C(C(=O)O)C2 (configuration not stated)	-10%	.	.	17%	-10%
Cc1cc(N2CCC(C(=O)Nc3ccc(F)cc3F)CC2)n2nc(C)c(-c3ccc(Cl)cc3)c2n1	0%	.	14%	24%	-20%
Cc1ccc(S(=O)(=O)N2CCN(Cc3cc(Br)ccc3O)CC2)cc1	-17%	.	-19%	-5%	-9%
O=C(COc1ccccc1)Nc1sc2c(c1C(=O)NCc1cccnc1)CCCC2	-13%	0%	35µM*	?	?
CC(C)CCN1C(=O)c2ccc(C(=O)Nc3cc(C(=O)O)cc(C(=O)O)c3)cc2C1=O	4%	-3%	-2%	129%	-20%
COc1cccc(S(=O)(=O)N(C)C[C@@H]2Oc3cc(Br)ccc3S(=O)(=O)N([C@@H](C)CO)C[C@@H]2C)c1	.	.	.	.	-21%
CC(C)CCNC(=O)c1ccc(Cn2c(=O)c3cccn3c3cccnc32)cc1	-17%	.	61%	-16%	-3%
Cc1c(CN2CCCC(C)C2)c(O)n(CCO)c(=O)c1C#N (configuration not stated)	-4%	4%	?	108%	-13%
COC(=O)C1=C(C)N=C2SC(C#N)=C(N)N2C1c1ccc(OC)cc1 (configuration not stated)	-4%	8%	0%	-3%	-11%
COc1ccc(Cl)cc1NC(=O)CN(C)C(=O)CCSc1ccc(C)cc1	6%	0%	.	20%	-17%
CCCCCC(=O)Nc1cccc(C2=NOC3(C2)C[C@@H](C(N)=O)N(C(=O)c2ccc(OC)cc2)C3)c1 (some centres not stated)	-12%	.	-23%	-17%	-4%
CSc1ccccc1NC(=O)COC(=O)/C=C/c1ccco1	0%	?	.	?	?
Cc1c(C(=O)N(Cc2ccco2)Cc2cccs2)oc2ccccc12	?	0%	.	40µM*	?
CC1=C([N+](=O)[O-])C(c2ccc(O)c(O)c2)NC(=O)N1 (configuration not stated)	-33%	.	8%	79µM*	-8%
CCC/C=C/c1ccc(CN2C(C)C(=O)N(Cc3cn(CCC4OCCO4)nn3)CCS2(=O)=O)cc1 (configuration not stated)	.	.	.	.	-15%
O=C(O)CCN1C(=O)/C(=C\c2ccc(OCc3ccccc3)c(OCc3ccccc3)c2)SC1=S	-1%	.	-26%	-8%	?

Screening results as filed in PubChem.
